Results taken from article PMC11006913.
Where a chain is given by its changes, count along the chain named.

Columns and labels:
Test in all cases: PBM; 200 nM protein, PBS
Conditions in all cases: dsDNA, one strand shown
PAX4 [1] = target: T1, PAX4 (Homo sapiens, UniProt O43316 9-242, R200K)
T1 sequence: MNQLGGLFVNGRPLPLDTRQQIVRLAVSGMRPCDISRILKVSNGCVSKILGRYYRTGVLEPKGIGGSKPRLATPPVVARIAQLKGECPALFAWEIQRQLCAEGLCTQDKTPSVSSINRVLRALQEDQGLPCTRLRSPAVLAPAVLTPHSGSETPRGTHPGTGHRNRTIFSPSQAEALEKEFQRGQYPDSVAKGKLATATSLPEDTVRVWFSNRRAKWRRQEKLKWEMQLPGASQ

PAX4 [2] = target: T2, PAX4 (Homo sapiens, UniProt O43316 9-242)
T2 sequence: T1 sequence with K192R

ALX3 [3] = target: ALX3 (Homo sapiens, UniProt O95076 139-225, N203Q)
Sequence of ALX3 (Homo sapiens, UniProt O95076 139-225, N203Q) (O95076 139-225 N203Q): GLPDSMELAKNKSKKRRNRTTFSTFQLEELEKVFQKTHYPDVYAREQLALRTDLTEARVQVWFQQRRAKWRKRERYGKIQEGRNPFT

PAX4 [4] = target: T3, PAX4 (Homo sapiens, UniProt O43316 9-242, R200Q)
T3 sequence: T1 sequence with K192Q

PAX4 [5] = target: T4, PAX4 (Homo sapiens, UniProt O43316 9-242, F177V)
T4 sequence: T1 sequence with F169V, K192R

ALX3 [6] = target: ALX3 (Homo sapiens, UniProt O95076 139-225)
Sequence of ALX3 (Homo sapiens, UniProt O95076 139-225) (O95076 139-225): as the sequence (O95076 139-225 N203Q) above, with Q65N counted along it

PAX4 [7] = target: T5, PAX4 (Homo sapiens, UniProt O43316 9-242, F177Y)
T5 sequence: T1 sequence with F169Y, K192R

ALX3 [8] = target: ALX3 (Homo sapiens, UniProt O95076 139-225, L168Q)
Sequence of ALX3 (Homo sapiens, UniProt O95076 139-225, L168Q) (O95076 139-225 L168Q): as the sequence (O95076 139-225 N203Q) above, with L30Q, Q65N counted along it

ALX3 [9] = target: ALX3 (Homo sapiens, UniProt O95076 139-225, L168V)
Sequence of ALX3 (Homo sapiens, UniProt O95076 139-225, L168V) (O95076 139-225 L168V): as the sequence (O95076 139-225 N203Q) above, with L30V, Q65N counted along it

PAX4 [10] = target: T6, PAX4 (Homo sapiens, UniProt O43316 9-242, R227W)
T6 sequence: T1 sequence with K192R, R219W

ALX3 [11] = target: ALX3 (Homo sapiens, UniProt O95076 139-225, N203S)
Sequence of ALX3 (Homo sapiens, UniProt O95076 139-225, N203S) (O95076 139-225 N203S): as the sequence (O95076 139-225 N203Q) above, with Q65S counted along it

HOXD13 [12] = target: HOXD13 (Homo sapiens, UniProt P35453 263-343, T313R)
Sequence of HOXD13 (Homo sapiens, UniProt P35453 263-343, T313R) (P35453 263-343 T313R): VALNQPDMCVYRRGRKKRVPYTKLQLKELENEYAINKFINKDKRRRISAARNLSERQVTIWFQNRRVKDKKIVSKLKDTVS

HOXD13 [13] = target: HOXD13 (Homo sapiens, UniProt P35453 263-343)
Sequence of HOXD13 (Homo sapiens, UniProt P35453 263-343) (P35453 263-343): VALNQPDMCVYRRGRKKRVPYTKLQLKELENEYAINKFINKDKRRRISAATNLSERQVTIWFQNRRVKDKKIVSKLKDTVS

HOXD13 [14] = target: HOXD13 (Homo sapiens, UniProt P35453 263-343, T313A)
Sequence of HOXD13 (Homo sapiens, UniProt P35453 263-343, T313A) (P35453 263-343 T313A): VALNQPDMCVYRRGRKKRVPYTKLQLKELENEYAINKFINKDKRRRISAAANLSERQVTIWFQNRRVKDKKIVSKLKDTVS

HOXC9 = HOXC9 (Homo sapiens, UniProt P31274 178-260, R222W)
Sequence of HOXC9 (P31274 178-260 R222W): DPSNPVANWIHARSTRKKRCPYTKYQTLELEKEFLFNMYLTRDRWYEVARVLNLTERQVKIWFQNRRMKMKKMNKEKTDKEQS

HOXA2 [15] = target: HOXA2 (Homo sapiens, UniProt O43364 129-215, R185T)
Sequence of HOXA2 (Homo sapiens, UniProt O43364 129-215, R185T) (O43364 129-215 R185T): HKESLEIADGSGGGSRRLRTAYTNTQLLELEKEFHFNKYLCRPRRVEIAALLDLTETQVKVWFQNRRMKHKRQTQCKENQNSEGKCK

HOXA2 [16] = target: HOXA2 (Homo sapiens, UniProt O43364 129-215, R185K)
Sequence of HOXA2 (Homo sapiens, UniProt O43364 129-215, R185K) (O43364 129-215 R185K): as the sequence (O43364 129-215 R185T) above, with T57K counted along it

HOXA2 [17] = target: HOXA2 (Homo sapiens, UniProt O43364 129-215, Y150S)
Sequence of HOXA2 (Homo sapiens, UniProt O43364 129-215, Y150S) (O43364 129-215 Y150S): as the sequence (O43364 129-215 R185T) above, with Y22S, T57R counted along it

HOXA2 [18] = target: HOXA2 (Homo sapiens, UniProt O43364 129-215)
Sequence of HOXA2 (Homo sapiens, UniProt O43364 129-215) (O43364 129-215): as the sequence (O43364 129-215 R185T) above, with T57R counted along it

NKX2-6 [19] = target: T7, NKX2-6 (Homo sapiens, UniProt A6NCS4 118-204)
T7 sequence: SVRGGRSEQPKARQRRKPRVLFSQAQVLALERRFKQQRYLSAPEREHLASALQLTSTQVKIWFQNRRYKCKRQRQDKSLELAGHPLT

NKX2-6 [20] = target: T8, NKX2-6 (Homo sapiens, UniProt A6NCS4 118-204, F151L)
T8 sequence: T7 sequence with F34L

GAAGGACC
binding signal (PAX4 [1]): 9.27 upbm affinity estimate (log intensity, higher = more binding, comparable within an allelic series)
binding signal (PAX4 [2]): 9.3 upbm affinity estimate (log intensity, higher = more binding, comparable within an allelic series)
binding signal (ALX3 [3]): 7.9 upbm affinity estimate (log intensity, higher = more binding, comparable within an allelic series)
binding signal (PAX4 [4]): 9.41 upbm affinity estimate (log intensity, higher = more binding, comparable within an allelic series)
binding signal (PAX4 [5]): 9.34 upbm affinity estimate (log intensity, higher = more binding, comparable within an allelic series)
binding signal (ALX3 [6]): 7.9 upbm affinity estimate (log intensity, higher = more binding, comparable within an allelic series)
binding signal (PAX4 [7]): 9.33 upbm affinity estimate (log intensity, higher = more binding, comparable within an allelic series)
binding signal (ALX3 [8]): 7.8 upbm affinity estimate (log intensity, higher = more binding, comparable within an allelic series)
binding signal (ALX3 [9]): 7.85 upbm affinity estimate (log intensity, higher = more binding, comparable within an allelic series)
binding signal (PAX4 [10]): 9.46 upbm affinity estimate (log intensity, higher = more binding, comparable within an allelic series)
binding signal (ALX3 [11]): 7.83 upbm affinity estimate (log intensity, higher = more binding, comparable within an allelic series)

AATTTATA
binding signal (PAX4 [1]): 11.2 upbm affinity estimate (log intensity, higher = more binding, comparable within an allelic series)
binding signal (PAX4 [2]): 11.4 upbm affinity estimate (log intensity, higher = more binding, comparable within an allelic series)
binding signal (ALX3 [3]): 8.61 upbm affinity estimate (log intensity, higher = more binding, comparable within an allelic series)
binding signal (HOXD13 [12]): 10.9 upbm affinity estimate (log intensity, higher = more binding, comparable within an allelic series)
binding signal (PAX4 [4]): 11.3 upbm affinity estimate (log intensity, higher = more binding, comparable within an allelic series)
binding signal (HOXD13 [13]): 11.7 upbm affinity estimate (log intensity, higher = more binding, comparable within an allelic series)
binding signal (PAX4 [5]): 10.6 upbm affinity estimate (log intensity, higher = more binding, comparable within an allelic series)
binding signal (PAX4 [7]): 10.8 upbm affinity estimate (log intensity, higher = more binding, comparable within an allelic series)
binding signal (HOXD13 [14]): 11.6 upbm affinity estimate (log intensity, higher = more binding, comparable within an allelic series)
binding signal (HOXC9): 11.1 upbm affinity estimate (log intensity, higher = more binding, comparable within an allelic series)
binding signal (PAX4 [10]): 10.7 upbm affinity estimate (log intensity, higher = more binding, comparable within an allelic series)
binding signal (ALX3 [11]): 8.71 upbm affinity estimate (log intensity, higher = more binding, comparable within an allelic series)

CGGAGCCG
binding signal (PAX4 [1]): 9.19 upbm affinity estimate (log intensity, higher = more binding, comparable within an allelic series)
binding signal (PAX4 [2]): 9.38 upbm affinity estimate (log intensity, higher = more binding, comparable within an allelic series)
binding signal (HOXA2 [15]): 7.43 upbm affinity estimate (log intensity, higher = more binding, comparable within an allelic series)
binding signal (PAX4 [4]): 9.24 upbm affinity estimate (log intensity, higher = more binding, comparable within an allelic series)
binding signal (HOXA2 [16]): 10.1 upbm affinity estimate (log intensity, higher = more binding, comparable within an allelic series)
binding signal (PAX4 [5]): 9.03 upbm affinity estimate (log intensity, higher = more binding, comparable within an allelic series)
binding signal (PAX4 [7]): 9.04 upbm affinity estimate (log intensity, higher = more binding, comparable within an allelic series)
binding signal (PAX4 [10]): 9.09 upbm affinity estimate (log intensity, higher = more binding, comparable within an allelic series)
binding signal (HOXA2 [17]): 10.4 upbm affinity estimate (log intensity, higher = more binding, comparable within an allelic series)
binding signal (HOXA2 [18]): 7.23 upbm affinity estimate (log intensity, higher = more binding, comparable within an allelic series)

GCCTGTCC
binding signal (PAX4 [1]): 9.34 upbm affinity estimate (log intensity, higher = more binding, comparable within an allelic series)
binding signal (PAX4 [2]): 9.22 upbm affinity estimate (log intensity, higher = more binding, comparable within an allelic series)
binding signal (HOXA2 [15]): 7.41 upbm affinity estimate (log intensity, higher = more binding, comparable within an allelic series)
binding signal (ALX3 [3]): 7.8 upbm affinity estimate (log intensity, higher = more binding, comparable within an allelic series)
binding signal (NKX2-6 [19]): 9.8 upbm affinity estimate (log intensity, higher = more binding, comparable within an allelic series)
binding signal (PAX4 [4]): 9.44 upbm affinity estimate (log intensity, higher = more binding, comparable within an allelic series)
binding signal (HOXA2 [16]): 10.4 upbm affinity estimate (log intensity, higher = more binding, comparable within an allelic series)
binding signal (PAX4 [5]): 9.3 upbm affinity estimate (log intensity, higher = more binding, comparable within an allelic series)
binding signal (ALX3 [6]): 7.73 upbm affinity estimate (log intensity, higher = more binding, comparable within an allelic series)
binding signal (PAX4 [7]): 9.34 upbm affinity estimate (log intensity, higher = more binding, comparable within an allelic series)
binding signal (ALX3 [8]): 7.77 upbm affinity estimate (log intensity, higher = more binding, comparable within an allelic series)
binding signal (NKX2-6 [20]): 9.38 upbm affinity estimate (log intensity, higher = more binding, comparable within an allelic series)
binding signal (ALX3 [9]): 7.73 upbm affinity estimate (log intensity, higher = more binding, comparable within an allelic series)
binding signal (PAX4 [10]): 9.36 upbm affinity estimate (log intensity, higher = more binding, comparable within an allelic series)
binding signal (HOXA2 [17]): 10.4 upbm affinity estimate (log intensity, higher = more binding, comparable within an allelic series)
binding signal (ALX3 [11]): 7.78 upbm affinity estimate (log intensity, higher = more binding, comparable within an allelic series)
binding signal (HOXA2 [18]): 7.48 upbm affinity estimate (log intensity, higher = more binding, comparable within an allelic series)

CGGTACCG
binding signal (PAX4 [1]): 9.38 upbm affinity estimate (log intensity, higher = more binding, comparable within an allelic series)
binding signal (PAX4 [2]): 9.43 upbm affinity estimate (log intensity, higher = more binding, comparable within an allelic series)
binding signal (HOXA2 [15]): 7.62 upbm affinity estimate (log intensity, higher = more binding, comparable within an allelic series)
binding signal (ALX3 [3]): 7.72 upbm affinity estimate (log intensity, higher = more binding, comparable within an allelic series)
binding signal (NKX2-6 [19]): 9.13 upbm affinity estimate (log intensity, higher = more binding, comparable within an allelic series)
binding signal (PAX4 [4]): 9.37 upbm affinity estimate (log intensity, higher = more binding, comparable within an allelic series)
binding signal (HOXA2 [16]): 10.4 upbm affinity estimate (log intensity, higher = more binding, comparable within an allelic series)
binding signal (PAX4 [5]): 9.37 upbm affinity estimate (log intensity, higher = more binding, comparable within an allelic series)
binding signal (ALX3 [6]): 7.9 upbm affinity estimate (log intensity, higher = more binding, comparable within an allelic series)
binding signal (PAX4 [7]): 9.28 upbm affinity estimate (log intensity, higher = more binding, comparable within an allelic series)
binding signal (ALX3 [8]): 7.73 upbm affinity estimate (log intensity, higher = more binding, comparable within an allelic series)
binding signal (NKX2-6 [20]): 9.24 upbm affinity estimate (log intensity, higher = more binding, comparable within an allelic series)
binding signal (ALX3 [9]): 7.69 upbm affinity estimate (log intensity, higher = more binding, comparable within an allelic series)
binding signal (PAX4 [10]): 9.32 upbm affinity estimate (log intensity, higher = more binding, comparable within an allelic series)
binding signal (HOXA2 [17]): 10.4 upbm affinity estimate (log intensity, higher = more binding, comparable within an allelic series)
binding signal (ALX3 [11]): 7.78 upbm affinity estimate (log intensity, higher = more binding, comparable within an allelic series)
binding signal (HOXA2 [18]): 7.54 upbm affinity estimate (log intensity, higher = more binding, comparable within an allelic series)

AAAATCAG
binding signal (PAX4 [1]): 10.5 upbm affinity estimate (log intensity, higher = more binding, comparable within an allelic series)
binding signal (PAX4 [2]): 10.7 upbm affinity estimate (log intensity, higher = more binding, comparable within an allelic series)
binding signal (PAX4 [4]): 10.6 upbm affinity estimate (log intensity, higher = more binding, comparable within an allelic series)
binding signal (PAX4 [5]): 10.1 upbm affinity estimate (log intensity, higher = more binding, comparable within an allelic series)
